Only a selection was taken, and hits are over-represented in it overall.
Pf apPOL inh: Pf-apPOL DNA polymerase inhibition; AID 1794808; Recombinant Pf-apPOL, molecular beacon fluorescence, 1.5 h; inhibition, % at 10 µM; 0.25% of 210,000 active
mHTT CaM bind: mHTT-calmodulin interaction abrogation. P42858. AlphaScreen His-mHTT/GST-CaM binding, luminescence. inhibition, % at 15 µM. 3.6% of 190,000 active. AID 1671202
Large screens that a line does not name were inactive; ! = a repeat was not active. Rule as the data show it: active = inhibition above about 50%; inactive = the rest.

COc1cccc(C2=NC(c3ccc(F)cc3)NC(c3ccc(OC)cc3O)C2)c1 (stereo unspecified)	mHTT CaM bind 53
Nc1ccc(-c2cc(-c3ccccc3)nc(-c3ccc(N)cc3)n2)cc1	none
O=C(Nc1nc2ccccc2s1)C1CC(=O)N(CCc2c[nH]c3ccc(Cl)cc23)C1 (stereo unspecified)	mHTT CaM bind 100
Cc1cc(OCCCCN2CCN(C)CC2)cc(C(C)C)c1	none
Cc1ccc(S(N)(=O)=O)cc1NC(=O)c1cccc([N+](=O)[O-])c1	none
CCOC(=O)N1CCC2(CC1)N=C(c1ccc3c(c1)OCO3)CC(c1ccccc1O)N2 (stereo unspecified)	none
O=[N+]([O-])c1ccccc1NN=C1CCCC1	mHTT CaM bind 58 (no result: Pf apPOL inh)
O=C(c1ccc(Cl)cc1)N1CCCC2(CC(c3ccccc3)=CO2)C1 (stereo unspecified)	mHTT CaM bind 91
CCCn1c(C2CCN(C(=O)CC3CCCCC3)C2)nc2cccnc21 (stereo unspecified)	none
Oc1ccc(Br)cc1C1=NNC(c2cccs2)C1 (stereo unspecified)	none
O=C1NN(c2ccc(Cl)c(Cl)c2)C(=O)/C1=C/c1ccc(-c2cccc(C(=O)O)c2)o1	none
COc1cc([N+](=O)[O-])cc2c1NC(c1ccccc1)C1CC=CC21 (stereo unspecified)	none
Oc1ccc(O)c2c1C1c3ccccc3C2c2ccccc21	none
CN(CCCNC(=O)c1cn(C2CCCC2)c(=O)c2c1c1ccccc1n2C)Cc1ccccc1	none
Cc1nc2c(oc3nc(-c4ccoc4)c4c(c32)CC(C)(C)OC4)c(-c2ccccc2)c1C(=O)O	mHTT CaM bind 74.0!
COc1ccc(Cl)cc1C1=N/C(=C/c2cccc(Cl)c2)C(=O)O1	none
Cc1nc2c(C(=O)N3CCCC(C)C3)cnn2c(C)c1Cc1ccc(Cl)cc1 (stereo unspecified)	mHTT CaM bind 100
CCCN1C(=O)Cc2cc(C(=O)N3CCN(c4ccccn4)CC3)ccc21	none
O=C(O)c1ccc2c(c1)C1C=CCC1C(c1cccc([N+](=O)[O-])c1)N2 (stereo unspecified)	mHTT CaM bind 85
N#CC1=C(N)Oc2n[nH]c(-c3ccc(Cl)c(Cl)c3)c2C1c1ccc(O)cc1 (stereo unspecified)	mHTT CaM bind 100
CCCOc1ccc(/C=C2\C(=O)ON=C2C)cc1OCC	mHTT CaM bind 85.0
Cc1ccc2ncc(C#N)c(N3CCC(C(=O)N4CCCCC4)CC3)c2c1	none
Nc1ccc2nc(-c3cc(Cl)c(N)c(Cl)c3)[nH]c2c1	mHTT CaM bind 54
CC1=NN(C(=O)Cc2ccccc2)C(O)(c2ccc(Br)cc2)C1 (stereo unspecified)	none
CCC(=O)N1CCCC(c2ccnc(Nc3ccc(OC)cc3)n2)C1 (stereo unspecified)	none
CC(C)NC(=O)c1ccc(OCC2CCCN(C(=O)c3ccccc3)C2)cc1 (stereo unspecified)	none
CC(C)C(=O)N1CCc2ccc(NC(=O)c3ccccc3C(F)(F)F)cc2C1	Pf apPOL inh 88
Cc1cc(OCC(=O)Nc2ccc(C)c(F)c2)nc(N2CCCCC2)n1	none
CCC[C@H]1[C@@H](OC(=O)NCc2cccc(C(F)(F)F)c2)CC[C@@]23CCCN2C(=O)CCC[C@@H]13	none
CC(C)Oc1cccc(C(=O)Nc2ccc(N3CCCC3)cc2)c1	mHTT CaM bind 99
CCC1CN2C=NC(N3CCN(C(=O)c4cccc(OC)c4OC)CC3)=CC2=N1 (stereo unspecified)	none
Oc1c(C(Nc2cccc(Cl)c2)c2ccccn2)ccc2cccnc12 (stereo unspecified)	mHTT CaM bind 100
CCCC1(C)N=C(c2ccc(Cl)cc2)CC(c2cccc(OC)c2O)N1 (stereo unspecified)	mHTT CaM bind 88
CC(C)N(C(=O)Cn1c(COc2ccccc2)nc2ccccc21)c1ccccc1	none
COc1ccc(C(=O)Nc2ccc(F)c(Cl)c2)cc1Cl	none
COc1ccc2nc(-c3ccc(OC)c(NC(=O)c4cccs4)c3)cn2n1	none
COc1ccccc1N1CCN(c2ccc([N+](=O)[O-])c3cccnc23)CC1	none
O=C1C(=O)N(CCc2ccccc2)c2ccc(Cl)cc21	none
Cc1ccc(OCCCN2CCCC(C)C2)cc1 (stereo unspecified)	none
Cc1nn(CC(O)COC(c2ccccc2)c2ccccc2)c(C)c1Br (stereo unspecified)	mHTT CaM bind 99.0
Cc1ccccc1CNC(=O)C1(C)CCCN(C(=O)c2ccco2)C1 (stereo unspecified)	none

Screens deposited in PubChem by University of Kansas High Throughput Screening Laboratory.
